# HTT prom inh: inhibitors of huntingtin promoter activity | HEK293 HTT promoter firefly luciferase reporter, 24 h | Potency, µM (series often up to 57.5 µM), inactives show top-dose activity change, negative = inhibition, actives largely listed as inhibitors | 0.93% of 48,000 active; also: potency is read from the fitted curve at half-maximal effect; nearly all actives have a fitted effect of over 50% in size
#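 Luminescence was read after Dual-Glo reagent and a 10 min room-temperature incubation. Values were normalized to vehicle (0% activity) and zero RLU (-100% activity). Reporter HEK293 cells had been exposed to compounds (up to 57.5 uM final) for 24 h.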
# NTMT1 inhibitor: blocks human N-terminal methyltransferase 1 activity; Q9BV86; NTMT1 MTase-Glo SAH luminescence, purified enzyme; Potency, µM (titrated, usually from 114 µM), without a hit: at the highest dose activity change, negative = inhibition, actives largely listed as inhibitors; 2.5% of 59,000 active; AID 1645870;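 also: potency is read from the fitted curve at half-maximal effect; plate controls were DMSO vehicle for no effect and no enzyme for full effect; nearly all actives have a fitted effect of over 65% in size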
# Target sequence (Q9BV86 whole entry, looked up): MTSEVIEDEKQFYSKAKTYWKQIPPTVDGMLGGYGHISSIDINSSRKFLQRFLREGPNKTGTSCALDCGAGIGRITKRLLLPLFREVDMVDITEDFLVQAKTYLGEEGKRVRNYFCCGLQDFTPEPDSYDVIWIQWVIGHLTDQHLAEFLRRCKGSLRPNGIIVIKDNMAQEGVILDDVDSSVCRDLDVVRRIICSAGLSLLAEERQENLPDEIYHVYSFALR
# HTT-AS promoter: HTT-AS promoter activation; HEK293 HTT-AS promoter firefly luciferase reporter, 24 h; response scale: percent change from vehicle, -100% = no light; Potency, µM (highest dose often 57.5 µM), for inactives: top-dose activity change, positive = activation, most hits filed as activators; 0.24% of 48,000 active; AID 1508624; also: potency is read from the fitted curve at half-maximal effect; nearly all actives have a fitted effect of over 55% in size
#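 Quantitative HTS used concentration series of up to 57.5 uM final on HEK293 luciferase reporter cells, 24 h at 37 degrees C. Readout was Dual-Glo firefly luminescence.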
# DYRK1A inh-1: human DYRK1A kinase inhibition by ATP depletion readout; recombinant DYRK1A, Kinase-Glo ATP depletion luminescence; shares compounds with NTMT1 inhibitor; Potency, µM (top dose mostly 76.9 µM), inactives show at the highest dose activity change, negative = inhibition, most hits filed as inhibitors; 80% of 100 active; AID 2705
# CLK4 inh: inhibitors of human CLK4 kinase, SAR round 2; shares compounds with NTMT1 inhibitor; AID 504421; Potency, µM, most hits filed as inhibitors; Reaction Biology kinase assay, 10 uM ATP; 100% of 65 active; calls by dose curve
# DYRK1A inh-2: blocks human DYRK1A kinase in radiometric assay; AID 504424; shares compounds with NTMT1 inhibitor; 90% of 65 active; Reaction Biology kinase assay, 10 uM ATP; Potency, µM, actives largely listed as inhibitors;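 active = compounds that showed inhibition of Dyrk1a and received a fitted potency; inactive = compounds that showed no inhibition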
# CLK2 inh: blocks human CLK2 kinase in radiometric assay | shares compounds with NTMT1 inhibitor | Reaction Biology kinase assay, 10 uM ATP | Potency, µM, most hits filed as inhibitors | 90% of 65 active | AID 504427;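 active = compound that inhibits Clk2 kinase in the dose series, with an IC50 potency reported; inactive = no inhibition seen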
# CLK3 RBC: CLK3 kinase inhibition; shares compounds with NTMT1 inhibitor; recombinant CLK3 kinase assay, 10 uM ATP; Potency, µM, usual class: inhibitors; 40% of 65 active; AID 504428;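 active = compounds that inhibited Clk3 enough in the ten-dose series to give a half-maximal potency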
# DYRK1B RBC: blocks human DYRK1B kinase activity; Potency, µM, most hits filed as inhibitors; 80% of 65 active; AID 504429; Recombinant Dyrk1b kinase assay, 10 uM ATP; shares compounds with NTMT1 inhibitor;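 active = compounds whose dose response shows an inhibitor phenotype against the kinase Dyrk1b; inactive = compounds showing no inhibitor phenotype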
# CLK1 RBC: inhibitors of human CLK1 kinase | shares compounds with NTMT1 inhibitor | recombinant Clk1 kinase assay, 10 uM ATP | Potency, µM, hits mostly inhibitors | 90% of 65 active | AID 504430;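 active = compounds that block the splicing kinase Clk1 enough to give a fitted half-inhibition concentration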
# Sfp PPTase inh: inhibits purified B. subtilis Sfp PPTase. Potency, µM (highest dose often 114 µM), for the others: at the highest dose activity change, negative = inhibition, hits mostly inhibitors. shares compounds with NTMT1 inhibitor. AID 540350. 78% of 230 active. purified Sfp PPTase enzyme activity, qHTS
# HM489 growth: reduces growth of B. subtilis HM489 strain; shares compounds with NTMT1 inhibitor; B. subtilis HM489 (acpS-) growth, BacTiter-Glo, 5 h; Potency, µM (series often up to 114 µM), for inactives: top-dose activity change, negative = inhibition, most hits filed as inhibitors; 50% of 220 active; AID 540353
# Sfp PPTase gel: inhibitors of Bacillus subtilis Sfp PPTase, gel-based followup | 54% of 220 active | Potency, µM (doses to about 250 µM), without a hit: at the highest dose activity change, negative = inhibition, most hits filed as inhibitors | purified Sfp PPTase, gel-based product detection | AID 540355 | shares compounds with NTMT1 inhibitor
# Sfp SAR2: inhibitors of Bacillus subtilis Sfp PPTase, SAR round 2; shares compounds with NTMT1 inhibitor; purified Sfp enzyme, PPTase activity, qHTS; Potency, µM (series often up to 57.1 µM), for inactives: top-dose activity change, negative = inhibition, usual class: inhibitors; AID 602370; 87% of 230 active
# hGST ctr: hGST A1-1 enzyme inhibition, Sfp SAR counter-screen; shares compounds with NTMT1 inhibitor; hGST A1-1 enzyme activity counter-screen, qHTS; Potency, µM (top dose mostly 114 µM), for inactives: at the top dose activity change, negative = inhibition, actives largely listed as inhibitors; 55 tested, under 10 active; AID 602391
# HSD17B4 inh: inhibits human HSD17B4, off-target for HPGD inhibitors | purified HSD17B4, estradiol/NAD+, NADH fluorescence | shares compounds with NTMT1 inhibitor | 10% of 230 active | Potency, µM (titrated, usually from 57.1 µM), without a hit: at the top dose activity change, negative = inhibition, usual class: inhibitors
# ALDH1A1 inh: inhibits human ALDH1A1, off-target for HPGD inhibitors; shares compounds with NTMT1 inhibitor; recombinant ALDH1A1, NADH fluorescence, propionaldehyde/NAD+; Potency, µM (series often up to 57.1 µM), inactives show top-dose activity change, negative = inhibition, actives largely listed as inhibitors; 93% of 230 active
# Target sequence (P00352 whole entry, looked up): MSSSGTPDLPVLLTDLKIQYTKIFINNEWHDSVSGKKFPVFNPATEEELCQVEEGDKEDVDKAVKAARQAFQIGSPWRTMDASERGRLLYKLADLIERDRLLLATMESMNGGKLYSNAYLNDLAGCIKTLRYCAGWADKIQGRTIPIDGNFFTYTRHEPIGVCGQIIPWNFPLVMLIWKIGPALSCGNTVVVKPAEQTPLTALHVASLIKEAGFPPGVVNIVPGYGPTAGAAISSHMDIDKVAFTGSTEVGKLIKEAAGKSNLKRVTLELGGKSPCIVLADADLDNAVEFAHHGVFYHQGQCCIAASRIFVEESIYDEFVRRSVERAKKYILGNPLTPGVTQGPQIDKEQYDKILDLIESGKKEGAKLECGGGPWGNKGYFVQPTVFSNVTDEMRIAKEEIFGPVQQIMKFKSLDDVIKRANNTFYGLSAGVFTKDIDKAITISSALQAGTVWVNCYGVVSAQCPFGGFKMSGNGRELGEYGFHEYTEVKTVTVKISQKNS
# * = called active by the depositor; i = inactive; ? = inconclusive; . = not tested or not shown; [ ] = dose if it differs, or a comment. This excerpt belongs to a sample that is enriched for hits. Unless noted, calls follow the shape of the dose curve; as a rule, active = well fitted curve in the direction sought with a large enough effect; inconclusive = small, poorly fitted or top-dose-only effect, or another doubt; inactive = no such curve, though single readings can be large; an effect the other way counts as inactive or inconclusive.
SMILES,HTT prom inh,NTMT1 inhibitor,HTT-AS promoter,Sfp SAR2,HSD17B4 inh,ALDH1A1 inh,others
CC(=O)Nc1sc2c(c1-c1cccc3ccccc13)CCNC2,.,-3.5%,.,.,.,.,
O=S(=O)(c1ccccc1)c1nnn2c1nc(NCc1ccccc1)c1sccc12,2.5%,6.6%,-7.2%,.,.,.,
CC(C)C1CCC(C(=O)Nc2ccc(S(=O)(=O)Nc3nccs3)cc2)CC1 (stereo not given),.,10.6%,.,.,.,.,
Cc1sc(NC(=O)Cc2ccc3c(c2)OCO3)nc1-c1ccc2c(c1)CCN2C(=O)C1CCCCC1,.,8.0%,.,.,.,.,
Cc1nnc(-c2cnn(C)c2N)n1CCCc1ccncc1,.,15.9%,.,.,.,.,
FC(F)(F)c1ccc(N2CCN(C(=S)Nc3ccccn3)CC2)cc1,.,?,.,0.58µM*,-11.2%,2.41µM*,Sfp PPTase inh=2.35µM*;HM489 growth=21µM*;Sfp PPTase gel=5.01µM*
CC1CC(=O)C2=C(C1)C1OC1C1(O)C2C(=O)c2cccc(O)c2C1O (stereo not given),.,3.0%[29.8 µM],.,.,.,.,
COc1cccc(NC(=S)N2CCN(c3ccc(C(F)(F)F)cc3[N+](=O)[O-])CC2)n1,.,?,.,1.45µM*,-14.4%,1.52µM*,Sfp PPTase inh=?;HM489 growth=?;Sfp PPTase gel=31.6µM*
CC1Cc2ccccc2N1C(=O)Cc1nc(N2CCOCC2)cc(=O)[nH]1 (stereo not given),.,0.8%,.,.,.,.,
FC(F)(F)c1cccc(N2CCN(C(=S)Nc3cccnc3)CC2)c1,.,?,.,40.8µM*,-19.0%,10.8µM*,Sfp PPTase inh=?;HM489 growth=?;Sfp PPTase gel=-56.7%
CN(C)CCOc1ccc(/C(=C(/CCCl)c2ccccc2)c2ccccc2)cc1,.,-0.6%,.,.,.,.,
Cc1cc(CNc2ncnc3ccc(-c4ccc5c(c4)OCO5)cc23)c(C)o1,.,?,.,.,.,.,DYRK1A inh-1=0.367µM*;CLK4 inh=0.444*;DYRK1A inh-2=0.581µM*;CLK2 inh=15µM*;CLK3 RBC=i;DYRK1B RBC=4.92µM*;CLK1 RBC=0.864µM*
C[C@@H](O)[C@H](N)C(=O)N1CCC[C@H]1C(=O)N1CCC[C@H]1C(=O)N[C@H](C(N)=O)[C@@H](C)O,.,34.6%[12.6 µM],.,.,.,.,
O=S(=O)(c1cccc2ccccc12)N1CCN(c2ccc(Cl)c(Cl)c2)CC1,-2.6%,4.8%,-6.3%,.,.,.,
Oc1cccc2cc(-c3ccccc3)cnc12,.,-1.0%[57.5 µM],.,.,.,.,
C=CC(=O)N1CCC(C2CCNc3c(C(N)=O)c(-c4ccc(Oc5ccccc5)cc4)nn32)CC1 (stereo not given),.,-4.2%,.,.,.,.,
CCOC(=O)c1ccc(-c2ccc3ncnc(NCc4cccs4)c3c2)o1,.,.,.,.,.,.,DYRK1A inh-1=1.46µM*;CLK4 inh=0.088*;DYRK1A inh-2=1.44µM*;CLK2 inh=8.51µM*;CLK3 RBC=i;DYRK1B RBC=4.27µM*;CLK1 RBC=0.798µM*
Cc1ccc(-c2nc3cccnc3s2)cc1NC(=O)C(C)C,2.8%,4.9%,-1.1%,.,.,.,
Cc1cncc(NC(=S)N2CCN(c3cccc(C(F)(F)F)c3)CC2)c1,.,?,.,?,-29.8%,-113.5%,Sfp PPTase inh=?;HM489 growth=-13.5%;Sfp PPTase gel=?
Cc1ccnc(NC(=O)N2CCN(c3cccc(C(F)(F)F)c3)CC2)c1,.,1.7%,.,-23.6%,-14.5%,10.8µM*,Sfp PPTase inh=-0.2%;HM489 growth=?;Sfp PPTase gel=-5.1%
O=C(O)[C@H](Cc1ccccc1)Oc1ccc(-c2ccccc2)cc1,.,5.1%[57.5 µM],.,.,.,.,
Cc1ccnc(NC(=S)N2CCN(c3ccc(Br)cc3)CC2)c1,.,?,.,1.82µM*,-13.3%,3.41µM*,Sfp PPTase inh=5.91µM*;HM489 growth=23.5µM*;Sfp PPTase gel=7.94µM*
O=C(Nc1ccc(Cl)c([N+](=O)[O-])c1)Nc1nnc(C2CCCCC2)s1,.,5.9%,.,.,.,.,
Nc1ncnc(Nc2ccc(OCc3ccccc3)c(Cl)c2)c1/C=N/OCCN1CCOCC1,.,5.6%,.,.,.,.,
CC(Cc1ccccc1)C(=O)Nc1ccc(Cl)cc1C(=O)O (stereo not given),.,18.0%,.,-20.2%,24.1µM*,24.1µM*,hGST ctr=?
O=C(NCCc1ccccc1)C(=O)NCC(c1cccnc1)N1CCN(c2ccccc2)CC1 (stereo not given),?,-18.9%,-40.5%,.,.,.,
Cc1cc(C)nc(NC(=S)N2CCN(c3ccc4occc4c3)CC2)c1,.,?,.,4.57µM*,?,17.1µM*,Sfp PPTase inh=3.73µM*;HM489 growth=?;Sfp PPTase gel=3.98µM*
Cc1ccc(-n2ncc3c(NCCCN4CCOCC4)ncnc32)cc1Cl,?,?,-7.3%,.,.,.,
c1nc(NCC2CCCC2)c2cc(-c3ccc4c(c3)OCO4)ccc2n1,.,?,.,.,.,.,DYRK1A inh-1=0.0654µM*

# Bioassay records from PubChem BioAssay.
